Results as given in ChEMBL document CHEMBL3988442, “University of Dundee, Small-Polar-MMV Screening Library” (2021).
Out of some 48,000 compounds screened, about 13,000 (27%) showed an effect of 50% or more. The list shows a part of the results.

tested on: Wolbachia pipientis; assay: Anti-Wolbachia Cell-Based Screen; format: functional; set-up: scale not given: in the data most compounds retested in dose-response had high values; details: 5 µM

SMILES	Percent Effect [%]
CS(=O)(=O)c1ccc(CNC[C@H]2COCc3nc4cccnc4n32)cc1	-5.618
COCCN1CCCC2(CCN(c3ccsc3)C2=O)C1.O=C(O)C(F)(F)F (stereo unspecified)	-26.52
CN1C(=O)CCC12CCCN(C(=O)c1ccoc1)C2 (stereo unspecified)	1.769
CCCS(=O)(=O)N1CCOC2(CCCN(c3ncc(F)cn3)C2)C1 (stereo unspecified)	-2.367
Cc1noc(C)c1CNC(=O)c1cn(CCC2CCCCN2)nn1 (stereo unspecified)	-0.3777
CC(C)C(C)(O)CNC(=O)Nc1ccccn1 (stereo unspecified)	-16.52
Cc1ccc(C2CCCCCN2CCNS(C)(=O)=O)o1 (stereo unspecified)	-18.53
CN(C)CCOCc1cncc2c1CCN(C1CCOCC1)C2.O=C(O)C(F)(F)F.O=C(O)C(F)(F)F.O=C(O)C(F)(F)F	96.48
OCCNc1cc(-c2nccnc2N2CCCC2)c2cc[nH]c2n1	104.7
COc1cc(C)nc(N2CCN(C(=O)CCc3ccsc3)CC2)n1	17.96
COc1ccc(CN(C)C(=O)CCC(=O)c2cccs2)c(OC)c1OC	-8.068
c1nc(N2CCc3[nH]cnc3C2)c2cc[nH]c2n1	98.13
CN(Cc1ccc2c(c1)OCO2)C(=O)c1ccc(=O)n(C)c1	-0.4136
CSc1ccccc1C(C(=O)O)N1CCN(Cc2ccccn2)CC1 (stereo unspecified)	5.13
COCCNC(=O)c1nc(-c2cn(C)cn2)n2ccccc12	37.4
CSc1ncccc1C(=O)Nc1ccc(Cn2ccccc2=O)cc1	85.69
Cn1cnc2c1C(COCc1cccnc1)N(Cc1ccccc1)CC2 (stereo unspecified)	2.197
CCN(CC)S(=O)(=O)c1ccc(CNC(=O)c2cc(C)on2)cc1	15.58
COc1ccnc(NC(=O)c2cscn2)c1	-4.154
CC(=O)N1CCCC1c1ccc(CN2CCOCC2)cn1 (stereo unspecified)	123.1
O=C(c1ccncc1)N1C[C@@H]2CC[C@H](C1)N(C(=O)C1CCCC1)C2	23.43
Cc1nc(CN2CCCC(CCc3ccccc3C(F)(F)F)C2)no1 (stereo unspecified)	-1.662

SMILES	Percent Effect [%]
CN(C)C(=O)CC1CC2(CCN(c3ncccn3)CC2)c2ccccc21.O=C(O)C(F)(F)F (stereo unspecified)	8.977
Cc1ncsc1CN1C[C@@H]2CN(S(C)(=O)=O)CCO[C@@H]2C1	-34.03
COc1cccc2ccc(CN3CCN(c4ncccn4)CC3)nc12	-3.273
O=C(O)[C@]12CCCN(Cc3nccs3)[C@@H]1CCN(c1cnccn1)C2	6.87
NS(=O)(=O)CCNC(=O)C1(c2ccccc2)CC1	-12.67
CCCN(Cc1cccnc1)C(=O)C1CCN(Cc2ccco2)CC1	2.103
CN1CCN([C@@H]2CCN(C(N)=O)[C@H]2Cc2ccccc2)CC1	-47.59
CC(C)c1nc2n(n1)CC(NCc1cc3ccccc3o1)CC2 (stereo unspecified)	-25.06
Cc1ccnc(OCC(=O)N2CCN(c3ncccn3)CC2)n1	1.434
CN(Cc1ccccc1NCc1ncc[nH]1)C(=O)c1cccs1	4.243
COCCN(C)C(=O)c1cc2c(s1)CCN2C(=O)C1CC1	113.8
CC(=O)c1cccc(OCCCC(=O)N(C)C2CCN(C)CC2)c1	-6.579
Cc1ccc2c(c1)C(NCc1ncnn1C)CC2 (stereo unspecified)	-32.91
Cc1cnn(CC2CCCN2Cc2nccn2CC(F)(F)F)c1 (stereo unspecified)	129.3
Cc1cccc(C(=O)N2CCCCC2c2ccc(CN(C)C)cc2)n1 (stereo unspecified)	-0.9167
CC1CCN(S(=O)(=O)c2cccnc2)c2ccccc2S1 (stereo unspecified)	-3.494
NC(=O)Nc1cccc(CNC(=O)CCCc2ccccc2)c1	3.307
CCOc1ccc(Cl)cc1C(C(=O)O)N1CCOCC1 (stereo unspecified)	-18.5
Cl.OC[C@H]1CC[C@]2(CC1)CN(Cc1ccccc1F)Cc1ccccc1O2	-7.813
COCC(NC(=O)c1ccc(O)nc1)c1ccc(C)o1 (stereo unspecified)	3.678
CC(=O)NCC(=O)N1CC[C@H](OCC2CC2)[C@@H]1Cc1cccnc1.O=C(O)C(F)(F)F	-17.55
O=C(C1CC1)N1CCN(Cc2ccncc2)c2ncccc2C1.O=C(O)C(F)(F)F.O=C(O)C(F)(F)F	97.41

SMILES	Percent Effect [%]
Cc1cc(C)n(C2CN(CC(O)c3ccc4c(c3)OCO4)C2)n1 (stereo unspecified)	-2.648
CC(=O)N1N=C(c2ccccc2)OC1C(=O)NCC(=O)OC(C)(C)C (stereo unspecified)	126.7
Nc1cc2c(nn1)CCN(C(=O)c1cccc3c1OCO3)C2	99.08
Cn1c(Nc2ccc(F)cc2)c(C#N)c(=O)n(C)c1=O	7.851
CN(Cc1cc(F)cc2cccnc12)CC1CCN(CCO)CC1	-1.587
CC(O)C1CCN(C(=O)CCOc2ccccc2F)CC1 (stereo unspecified)	86.99
CC(C)N1CCOCC2(CCCN(C(=O)c3cn(C)cn3)C2)C1.O=C(O)C(F)(F)F (stereo unspecified)	-9.46
N#Cc1cccc(C(=O)N2CC(c3nc(-c4cccnc4)no3)C2)c1	18.62
O=C(C1CC2(CCNCC2)CN1)N1CCN(c2cccc(Cl)c2Cl)CC1 (stereo unspecified)	3.67
Cc1cccc(C(=O)N2CCSCC2)c1NC(=O)c1ccsc1	1.507
CN(C)CCN1CC[C@@H]2[C@@H]1CCN2C(=O)c1cccc(Cl)c1	-16.88
O=C1CC(c2ncc(-c3ccc4c(c3)OCCO4)[nH]2)CN1C1CC1 (stereo unspecified)	-4.884
Cc1cc(CN(C)c2nc(-c3ccccn3)nc3c2CCNCC3)n[nH]1	-2.668
Cc1csc(NC(=O)C2(C)CCCO2)n1 (stereo unspecified)	-5.614
Cc1ncsc1-c1nnc(C2CCN(Cc3ccc(F)cc3)CC2)o1	-4.23
Cc1nc(CN(Cc2ccc3c(c2)OCCO3)C2CCCC2)no1	158.9
CNc1ncccc1CN1CCCCC1c1ccnc(N)n1 (stereo unspecified)	116.5
CCN(CC)c1ncc2c(O)nc(C3CCNCC3)cc2n1	97.4
CCN(CCc1nc2cc(C)ccc2[nH]1)C(=O)[C@@H](N)Cc1c[nH]cn1	-4.555
COC(=O)c1cccc(CNC(=O)CCC(F)(F)F)c1	-15.88
O=C(N[C@H]1CCCC[C@@H]1O)c1ccc2nc(-c3ccccc3)[nH]c2c1	121.7
Cl.O=C(c1ccnc(C2CCNCC2)c1)N1CCCC1	87.63

SMILES	Percent Effect [%]
COCC(=O)N(CCC(=O)OC)CC1CCCO1 (stereo unspecified)	-0.04842
Cc1ccnc2c1NC(=O)CN2C(=O)CCC(F)(F)F	-8.698
Cc1ccc(CN2CC[C@H]3OCC[C@@]3(C(=O)N3CCCO3)C2)o1.O=C(O)C(F)(F)F	102.1
COc1ccc2c(c1)CC(NC(=O)NCc1cccs1)CO2 (stereo unspecified)	-5.09
Cn1ccnc1CN1CCN(CCOc2ccccc2C#N)CC1	-0.4037
Cc1cnc(NS(=O)(=O)c2cccc(C#N)c2)s1	-4.999
CCN(CC)C(=O)Nc1cc2c(cc1SC)OCCO2	7.32
CC(NC(=O)N(C)Cc1ccsc1)c1ccc2c(c1)OCO2 (stereo unspecified)	-7.719
CS(=O)(=O)N1CCN(Cc2ccc(F)cc2Br)CC1	0.07282
CCC(C)NC(=O)Cn1c(Nc2cc(C)cc(C)c2)nc(C)cc1=O (stereo unspecified)	130.9
COCC1CN(C(=O)[C@H]2CCCO2)Cc2nnn(CC3CC3)c21 (stereo partly specified)	-4.44
OC1CCCN(Cc2c(-c3ccco3)[nH]c3ncccc23)C1 (stereo unspecified)	-4.635
Cc1ccc(CNC(=O)N2CCN(S(C)(=O)=O)CC2)n1C	-9
Cc1ccc2ncn(CC(O)CN3CCC(C)CC3)c(=O)c2c1 (stereo unspecified)	8.084
O=C1CCN(C(=O)C2(c3ccc(F)cc3)CCCC2)CCN1	-16.8
CNC(=O)CN1CCC(NC(=O)N(C)Cc2cc(C)on2)CC1	7.433
CC(O)CN1CCC(CNCc2cn(-c3ccccc3)nn2)CC1 (stereo unspecified)	3.471
CCO[C@H]1CN(C(=O)c2ccc3c(c2)OCO3)[C@@H]2COC[C@H]12	0.5362
CCc1nc(CN(C)Cc2ncc(-c3cccs3)o2)cs1	-9.321
O=C(O)CSc1nnc(-c2ccn[nH]2)n1-c1ccccc1Cl	-20.89
CCCn1cc2c(C(F)F)cc(SCC(=O)O)nc2n1	93.6
CO[C@@H]1CCN(c2ncc(F)cn2)[C@H]1Cc1cnn(C)c1	112

SMILES	Percent Effect [%]
CCn1cc(NC(=O)NCC(O)CN2CCCCC2)cn1 (stereo unspecified)	-8.278
CN(Cc1ccsc1)Cc1nc(-c2cnccn2)no1	-7.726
CN(Cc1ccccc1)C1(C(=O)O)Cc2ccccc2C1	1.396
Cc1ccnc(C2(C)CCCN2S(=O)(=O)c2c(C)noc2C)n1 (stereo unspecified)	125.2
O=C(c1ccccc1F)N1CCN(CCCn2cncn2)CC1	-12.58
CN(C)c1ccnc(N2CCC(NCCOc3ccccc3)CC2)n1	-8.661
CC(C)c1ncc2c(n1)CN(Cc1cccc(C#N)c1)CC2	-1.681
Cc1cccn2cc(CN3CCCC(O)C3)nc12 (stereo unspecified)	-5.177
O=C(c1cccs1)N1CC[C@@H]2[C@H]1CCC(=O)N2c1ccccc1	4.251
COCCN1CC(C(=O)N(C)Cc2ccc(Cl)s2)CC1=O (stereo unspecified)	25.53
CSc1ccc(C(=O)N2CC(=O)N(Cc3ccccc3)CC(O)C2)cc1 (stereo unspecified)	97.14
CNS(=O)(=O)c1ccc(CN2CCC(c3ccncc3)CC2)cc1	-2.48
CNC(=O)[C@@H]1[C@H]2CN(Cc3ccccn3)CCN2C[C@H]1c1ccccc1	121
CC(C)C(C(=O)NC1CC1)n1cnc2cc(F)c(F)cc21 (stereo unspecified)	15.81
Cc1oc(C(=O)O)cc1S(=O)(=O)Nc1ccc(Cl)c(Cl)c1	-3.012
COc1ccccc1Cc1cc(O)nc(NC(C)CN(C)C)n1 (stereo unspecified)	91.33
Cc1ccc(-c2ncc(CNc3cnccc3CO)s2)cc1	-6.325
O=C(CCc1cccnc1)Nc1ccc(OCC2CCOCC2)cc1	-6.342
